# Measurements as given in PubChem BioAssay (NCATS).
# Several values for one entry are separate records, joined by “and”; a condition that tells them apart may be missing. Identical values can stand only once. A number with no mark means an inactive call. Results filed as inconclusive are left out. A call without a number means that no potency is given here. Activity calls are given as the source filed them. Unless noted, the call rests on the fitted dose curve; in most records, active means well fitted curve in the direction sought with a large enough effect; inconclusive means small, poorly fitted or top-dose-only effect, or another doubt; inactive means no such curve, though single readings can be large; an effect the other way counts as inactive or inconclusive.
# What was measured:
# [1] = target: Glutaminase kidney isoform, mitochondrial (Homo sapiens) (UniProt O94925); assay: qHTS for Inhibitors of Glutaminase (GLS): LOPAC Validation (AID 624146); further: nearly all actives have a fitted effect of over 60% in size; further: potency means the concentration at half of the fitted maximal effect
# Glutaminase kidney isoform, mitochondrial (Homo sapiens), sequence (O94925 whole entry, looked up, canonical isoform): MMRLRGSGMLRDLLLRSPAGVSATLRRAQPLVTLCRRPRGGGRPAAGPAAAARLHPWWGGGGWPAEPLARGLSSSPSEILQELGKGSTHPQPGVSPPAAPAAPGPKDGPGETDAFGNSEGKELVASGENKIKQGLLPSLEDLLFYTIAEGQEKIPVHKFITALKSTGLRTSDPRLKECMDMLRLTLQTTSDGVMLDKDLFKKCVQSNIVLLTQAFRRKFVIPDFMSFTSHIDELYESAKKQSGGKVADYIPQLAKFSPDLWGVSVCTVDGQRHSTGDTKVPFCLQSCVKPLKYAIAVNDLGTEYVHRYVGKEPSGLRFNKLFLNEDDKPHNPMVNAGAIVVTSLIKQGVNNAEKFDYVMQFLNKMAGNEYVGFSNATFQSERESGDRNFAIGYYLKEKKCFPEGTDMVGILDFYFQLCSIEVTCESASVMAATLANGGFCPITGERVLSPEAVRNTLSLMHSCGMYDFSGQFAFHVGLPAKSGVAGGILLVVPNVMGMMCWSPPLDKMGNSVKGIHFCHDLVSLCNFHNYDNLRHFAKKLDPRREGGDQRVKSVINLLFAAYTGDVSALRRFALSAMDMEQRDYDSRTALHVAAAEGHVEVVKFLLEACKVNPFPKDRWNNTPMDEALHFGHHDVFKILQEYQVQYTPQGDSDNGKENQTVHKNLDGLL
# Outline: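 Glutamate formation by hKGA was monitored fluorometrically using coupled glutamate oxidase, HRP and Amplex Red. Substrate was added as 1 mM L-glutamine solution; incubation was 30 min at RT after an initial read.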
# [2] = target: Glucagon-like peptide 1 receptor (Homo sapiens) (UniProt P43220); assay: qHTS of GLP-1 Receptor Agonists: LOPAC Validation (AID 624148);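 further: luminescence from a luciferase reporter switched on by cAMP; higher luminescence signal means agonism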
# Glucagon-like peptide 1 receptor (Homo sapiens), sequence (P43220 whole entry, looked up): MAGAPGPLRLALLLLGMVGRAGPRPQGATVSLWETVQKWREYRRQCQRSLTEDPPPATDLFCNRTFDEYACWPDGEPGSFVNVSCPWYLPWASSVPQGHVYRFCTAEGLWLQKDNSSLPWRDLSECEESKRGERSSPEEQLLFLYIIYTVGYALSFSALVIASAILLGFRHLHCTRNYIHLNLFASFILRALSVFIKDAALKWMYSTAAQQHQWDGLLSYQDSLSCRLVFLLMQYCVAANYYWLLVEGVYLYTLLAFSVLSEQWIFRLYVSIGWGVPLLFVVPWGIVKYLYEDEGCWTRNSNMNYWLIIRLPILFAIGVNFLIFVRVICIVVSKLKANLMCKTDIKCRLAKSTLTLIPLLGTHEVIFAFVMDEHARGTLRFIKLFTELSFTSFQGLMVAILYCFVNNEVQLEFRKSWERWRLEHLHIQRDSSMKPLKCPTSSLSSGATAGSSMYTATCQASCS
# Outline: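 Agonism scored as increased luciferase luminescence driven by cAMP in HEK293 clones carrying GLP-1R. Cells settled 12 hours, received compound for 4-6 hr at 37 deg C, 5% CO2, and were read after 12 min detection reagent at RT.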
# [3] = qHTS of Nrf2 Activators: LOPAC Validation (AID 624149)
# Outline: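 Following overnight seeding in 5% FBS OPTI-MEM, AREc32_Fluc cells receive compounds for a 24 hr incubation at 37 deg C with 5% CO2. Steady-Glo is added, and after 30 min at RT luminescence is recorded.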
# [4] = HTS Assay for Allosteric Antagonists of the Human D2 Dopamine Receptor: Hit Validation in HTRF (AID 624455); further: potency means the concentration at half of the fitted maximal effect;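 further: stable D1 dopamine receptor cell line scored for blocking the D1 response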
# Outline: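 Validation of hits used D1 receptor stably expressed in cells with HTRF detection of response inhibition; origin screen measured calcium flux following EC80 dopamine in a force-coupled, inducible Hek293 Trex D2 cell line.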
# [5] = qHTS of Trypanosoma Brucei Inhibitors: LOPAC Validation (AID 624147)
# Outline: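 ADP (130 uM final) triggers the TbPYK reaction after compound addition; incubation is 45 min at room temperature. Kinase-Glo Plus is then added and luminescence imaged. Normalized data are fitted to concentration-effect curves.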
# [6] = qHTS assay for small molecule disruptors of the mitochondrial membrane potential - 1 hr assay (AID 651754; calls by dose curve; further: nearly all actives have a fitted effect of over 35% in size; further: potency means the concentration at half of the fitted maximal effect)
# Outline: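 In this qHTS format, a 1 hr compound treatment of HepG2 cells precedes Mito-MPS staining, and membrane potential is judged from aggregate (red) against monomer (green) fluorescence intensity.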
# [7] = qHTS assay for small molecule disruptors of the mitochondrial membrane potential - 5 hr assay (AID 651755; calls by dose curve; further: nearly all actives have a fitted effect of over 40% in size; further: potency means the concentration at half of the fitted maximal effect)
# Outline: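 Membrane-potential dye readout: red aggregate (540 ex/590 em) versus green monomer (490 ex/535 em) fluorescence after 30 min dye loading, following 5 hr compound exposure at 37C of overnight-plated HepG2 cells.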
# [8] = qHTS assay for small molecule activators of the nuclear factor-kappa B (NF-kB) signaling pathway (AID 651749; active means well fitted activation curve with a large enough effect in the signal ratio; the % refers to the signal ratio; further: series mostly up to about 77 µM); details: NF-kB-bla ME-180 cells, beta-lactamase FRET ratio, 16 h; stronger effect = higher value
# Outline: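 FRET-based beta-lactamase detection in ME-180 cells reports NF-kB response-element-driven transcription following overnight (16 hr) compound treatment.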
# [9] = qHTS assay for small molecule agonists of the antioxidant response element (ARE) signaling pathway (AID 651741; active means well fitted activation curve with a large enough effect in the signal ratio; the % refers to the signal ratio; further: potency means the concentration at half of the fitted maximal effect)
# Outline: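 Agonist activity is measured as ARE-driven beta-lactamase expression in a stable HepG2 reporter line, using 16 h compound treatment at 37 C and a FRET substrate fluorescence readout after 2 h.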
# [10] = qHTS assay for small molecule activators of the p53 signaling pathway (AID 651743; active means well fitted activation curve with a large enough effect in the signal ratio, not every such curve was filed as active; the % refers to the signal ratio; further: potency means the concentration at half of the fitted maximal effect; on activation: series mostly up to about 92 µM); details: HCT-116 p53RE-bla, beta-lactamase FRET ratio, 16 h; activation: stronger effect = higher value
# Outline: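 A beta-lactamase reporter under p53 response element control, stably carried by HCT-116 cells, reported pathway activation. Test compounds were applied for 16 hours at 37 C, and fluorescence was measured 2 hours after adding the B/G FRET substrate.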
compound,measurement,setting,value
C[C@@H](NC(=O)/C(C#N)=C/c1ccc(O)c(O)c1)c1ccccc1,Potency,[1],1 µM (active)
same,outcome,[2],inactive
same,outcome,[3],inactive
same,Potency,[4],inactive
N#C/C(=C\c1ccc(O)c(O)c1)C(=O)NCCCc1ccccc1,Potency,[5],inactive
same,outcome,[2],inactive
same,outcome,[3],inactive
same,Potency,[4],inactive
C[C@@H](CN1CCC(Cc2ccccc2)CC1)[C@@H](O)c1ccc(O)cc1,Potency,[1],inactive
same,Potency,[4],inactive
COc1ccccc1N1CCN(CCN(C(=O)c2ccc(I)cc2)c2ccccn2)CC1,Potency,[5],inactive
same,outcome,[3],inactive
same,Potency,[4],inactive
S=C(S)OC1CC2CC1C1CCCC21 (stereo not given),Potency,[5],inactive
same,outcome,[2],inactive
same,Potency,[4],inactive
O=C1NC(=O)/C(=C/c2ccc(-c3ccc(F)cc3O)o2)S1,Potency,[5],inactive
same,outcome,[2],inactive
same,Potency,[4],inactive
O=C1NC(=O)/C(=C/c2ccc3nccnc3c2)S1,Potency,[5],inactive
same,outcome,[2],inactive
same,outcome,[3],inactive
same,Potency,[4],inactive
COc1cc2c(CCNC(C)=O)c[nH]c2cc1Cl,Potency,[5],inactive
same,outcome,[2],inactive
same,outcome,[3],inactive
same,Potency,[4],inactive
CCCCCCCCCCCCCCCCCC(=O)OC(CC(=O)O)C[N+](C)(C)C (stereo not given),Potency,[5],inactive
same,outcome,[2],inactive
same,outcome,[3],inactive
same,Potency,[4],inactive
N=C(N)SCCc1ccc(CCSC(=N)N)cc1,Potency,[5],inactive
same,outcome,[3],inactive
same,Potency,[4],inactive
NC(=S)NCCC[C@H](N)C(=O)O,Potency,[5],inactive
same,outcome,[3],inactive
same,Potency,[4],inactive
O=Nc1ccc2oc(=O)ccc2c1,Potency,[5],inactive
same,outcome,[2],inactive
same,outcome,[3],inactive
same,Potency,[4],inactive
CN1CCc2cc(NC(=O)Nc3cccnc3)ccc21,Potency,[5],inactive
same,outcome,[2],inactive
same,outcome,[3],inactive
same,Potency,[4],inactive
CO/S(=N\S(=O)(=O)c1ccc(Cl)cc1)c1ccc([N+](=O)[O-])cc1 (stereo not given),Potency,[5],inactive
same,outcome,[2],inactive
same,outcome,[3],inactive
same,Potency,[4],inactive
CCCCCCCC/C=C\CCCCCCCC(=O)NCCO,Potency,[5],inactive
same,outcome,[3],inactive
same,Potency,[4],inactive
O=C1/C(=C/c2ccsc2)CC/C1=C\c1cccs1,Potency,[5],inactive
same,outcome,[2],inactive
same,Potency,[4],inactive
Oc1ccc(C2CNCc3sccc32)cc1O (stereo not given),Potency,[5],inactive
same,outcome,[2],inactive
same,outcome,[3],inactive
same,Potency,[4],0.146 µM (active)
CCOC(=O)N1CCN(/[N+]([O-])=N/Oc2ccc([N+](=O)[O-])cc2[N+](=O)[O-])CC1,Potency,[5],inactive
same,outcome,[2],inactive
same,Potency,[4],inactive
O=C(c1cc(O)c(O)c([N+](=O)[O-])c1)c1ccccc1F,Potency,[5],inactive
same,outcome,[2],inactive
same,outcome,[3],inactive
same,Potency,[4],inactive
NO,Potency,[5],inactive
same,outcome,[2],inactive
same,Potency,[4],inactive
CCNC(=O)[C@H]1O[C@@H](n2cnc3c(N)nc(NCCc4ccc(CCC(=O)O)cc4)nc32)[C@H](O)[C@@H]1O,Potency,[5],inactive
same,outcome,[2],inactive
same,outcome,[3],inactive
same,Potency,[4],5.17 µM (active)
CN1CCC[C@H]1c1cccnc1,Potency,[5],inactive
same,outcome,[2],inactive
same,outcome,[3],inactive
same,Potency,[4],inactive
same,Potency,[6],inactive
same,Potency,[7],inactive
CCCCCCCCc1ccc(-c2ccc(C(=O)O)cc2)cc1,Potency,[5],inactive
same,outcome,[2],inactive
same,outcome,[3],inactive
same,Potency,[4],inactive
Fc1ccc(C(OCCCc2cnc[nH]2)c2ccc(F)cc2)cc1,Potency,[5],inactive
same,outcome,[3],inactive
same,Potency,[4],inactive
Cn1ncc(S(=O)(=O)Cc2ccccc2)c(Br)c1=O,Potency,[5],inactive
same,outcome,[2],inactive
same,Potency,[4],inactive
N#C/C(=C\c1ccc(-c2cc(Cl)ccc2Cl)o1)C(=O)Nc1cccc2ncccc12,Potency,[5],inactive
same,outcome,[2],inactive
same,outcome,[3],inactive
same,Potency,[4],inactive
COc1cc(OC)c(/C=C2/C(=O)Nc3ccccc32)c(OC)c1,Potency,[5],inactive
same,outcome,[2],inactive
same,outcome,[3],inactive
same,Potency,[4],inactive
CC1CN(S(=O)(=O)c2cccc3cnccc23)CCN1 (stereo not given),Potency,[5],inactive
same,outcome,[2],inactive
same,outcome,[3],inactive
same,Potency,[4],inactive
C[N+](C)(C)CC(=O)[O-],Potency,[5],inactive
CN(C)c1nc(N)c(C(=O)N=C(N)N)nc1Cl,Potency,[5],inactive
same,outcome,[2],inactive
same,Potency,[4],inactive
COc1ccccc1N1CCN(CCCCNS(=O)(=O)c2cccc3c(N(C)C)cccc23)CC1,Potency,[5],inactive
same,outcome,[2],inactive
same,outcome,[3],inactive
same,Potency,[4],inactive
CC12C(=O)OC(=O)C1(C)C1CCC2O1 (stereo not given),Potency,[5],inactive
same,outcome,[2],inactive
same,outcome,[3],inactive
same,Potency,[4],inactive
O=P(O)(O)C(Cl)(Cl)P(=O)(O)O,Potency,[5],inactive
same,outcome,[2],inactive
same,outcome,[3],inactive
same,Potency,[4],inactive
COC1=C(OC)C(=O)c2ccccc2C1=O,Potency,[5],inactive
same,outcome,[2],inactive
same,outcome,[3],inactive
same,Potency,[4],inactive
O=C(O)CC1CCCc2ccccc2C1O (stereo not given),Potency,[5],inactive
same,outcome,[2],inactive
same,Potency,[4],inactive
OCC1O[C@H](O)C(Cl)C(O)C1O (stereo not given in full),Potency,[5],inactive
same,outcome,[2],inactive
same,outcome,[3],inactive
same,Potency,[4],inactive
O=c1[nH]c2cc(Cl)c(Cl)cc2[nH]c1=O,Potency,[5],inactive
same,outcome,[2],inactive
same,outcome,[3],inactive
same,Potency,[4],inactive
c1cnc2c(c1)ccc1cccnc12,Potency,[5],inactive
same,outcome,[2],inactive
same,outcome,[3],inactive
same,Potency,[4],inactive
same,activation,[8],1.8%
same,Potency,[6],inactive
Cc1ccc(S(=O)(=O)/C=C/C#N)cc1,outcome,[2],inactive
same,outcome,[3],inactive
same,Potency,[4],inactive
Nc1nc2ccc([N+](=O)[O-])cc2s1,Potency,[9],66.8 µM (active)
same,activation,[8],-0.326%
same,Potency,[6],16.8 µM (active)
same,Potency,[7],16.8 µM (active)
Nc1ncnc2c1ncn2[C@@H]1O[C@H](COP(=O)(O)CP(=O)(O)OP(=O)(O)O)[C@@H](O)[C@H]1O,Potency,[5],inactive
same,outcome,[3],inactive
same,Potency,[4],inactive
O=c1cc(-c2ccccc2)oc2ccccc12,Potency,[9],4.61 µM (active) and 5.45 µM (active)
same,activation,[8],-0.929% and -1.54%
CC1(C)S[C@@H]2[C@H](NC(=O)[C@H](N)c3ccccc3)C(=O)N2[C@H]1C(=O)O,activation,[10],1.65%
O=C(O)c1ccccc1Nc1cccc(C(F)(F)F)c1,activation,[10],3.61%
same,activation,[8],-0.0531%
NCCO,Potency,[9],inactive
same,activation,[10],-4.3%
N#C/C(=C\c1ccc(O)c(O)c1)C(=O)c1ccc(O)c(O)c1,outcome,[2],inactive
same,outcome,[3],inactive
same,Potency,[4],inactive
N.N.N.N.N.N.N.N.N.N.N.N.N.N.O.O.[Ru+4].[Ru+5].[Ru+5],outcome,[2],inactive
CN(C)CCC(c1ccc(Cl)cc1)c1ccccn1 (stereo not given),Potency,[5],inactive
same,Potency,[4],inactive
same,activation,[10],-2.38%
same,activation,[8],-0.341%
same,Potency,[7],inactive
CN1CCc2cc(O)c(O)cc2C(c2ccccc2)C1 (stereo not given),outcome,[2],inactive
same,outcome,[3],inactive
CC(=O)/C=C1\C(=O)N(C)c2ccccc21,outcome,[2],inactive
same,Potency,[4],inactive
Nc1ccc(O)c([N+](=O)[O-])c1,Potency,[9],26.6 µM (active) and 24.3 µM (active)
same,activation,[8],-0.599% and -0.904%
same,Potency,[6],33.5 µM (active)
N=C1N=C(N)c2cc3ccccc3cc21,Potency,[9],16.8 µM (active)
same,Potency,[10],35.5 µM (active)
same,Potency,[6],6.68 µM (active)
CCCCCCCCCCCCCCCCCC(=O)NCC(COP(=O)([O-])OCC[N+](C)(C)C)OCC (stereo not given),outcome,[2],inactive
same,outcome,[3],inactive
same,Potency,[4],inactive
c1ccc(-c2ccccn2)nc1,Potency,[5],inactive
same,outcome,[3],inactive
same,Potency,[4],inactive
CC(C)NC[C@@H](O)c1ccc(O)c(O)c1,Potency,[5],inactive
same,outcome,[3],inactive
same,Potency,[4],inactive
O=C(Nc1cccc(C(=O)Nc2ccc(S(=O)(=O)O)c3cc(S(=O)(=O)O)cc(S(=O)(=O)O)c23)c1)Nc1cccc(C(=O)Nc2ccc(S(=O)(=O)O)c3cc(S(=O)(=O)O)cc(S(=O)(=O)O)c23)c1,outcome,[2],inactive
same,Potency,[4],inactive
